VLA-4 inh: inhibition in a human VLA-4 binding assay; P13612; VLA-4 expressing cells, ligand binding flow cytometry; inhibition, % (about 7 µM as worked out from the volumes in the protocol); 0.2% of 330,000 active; AID 2557; in the data active means inhibition above about 50%
Target sequence (P13612 whole entry, looked up): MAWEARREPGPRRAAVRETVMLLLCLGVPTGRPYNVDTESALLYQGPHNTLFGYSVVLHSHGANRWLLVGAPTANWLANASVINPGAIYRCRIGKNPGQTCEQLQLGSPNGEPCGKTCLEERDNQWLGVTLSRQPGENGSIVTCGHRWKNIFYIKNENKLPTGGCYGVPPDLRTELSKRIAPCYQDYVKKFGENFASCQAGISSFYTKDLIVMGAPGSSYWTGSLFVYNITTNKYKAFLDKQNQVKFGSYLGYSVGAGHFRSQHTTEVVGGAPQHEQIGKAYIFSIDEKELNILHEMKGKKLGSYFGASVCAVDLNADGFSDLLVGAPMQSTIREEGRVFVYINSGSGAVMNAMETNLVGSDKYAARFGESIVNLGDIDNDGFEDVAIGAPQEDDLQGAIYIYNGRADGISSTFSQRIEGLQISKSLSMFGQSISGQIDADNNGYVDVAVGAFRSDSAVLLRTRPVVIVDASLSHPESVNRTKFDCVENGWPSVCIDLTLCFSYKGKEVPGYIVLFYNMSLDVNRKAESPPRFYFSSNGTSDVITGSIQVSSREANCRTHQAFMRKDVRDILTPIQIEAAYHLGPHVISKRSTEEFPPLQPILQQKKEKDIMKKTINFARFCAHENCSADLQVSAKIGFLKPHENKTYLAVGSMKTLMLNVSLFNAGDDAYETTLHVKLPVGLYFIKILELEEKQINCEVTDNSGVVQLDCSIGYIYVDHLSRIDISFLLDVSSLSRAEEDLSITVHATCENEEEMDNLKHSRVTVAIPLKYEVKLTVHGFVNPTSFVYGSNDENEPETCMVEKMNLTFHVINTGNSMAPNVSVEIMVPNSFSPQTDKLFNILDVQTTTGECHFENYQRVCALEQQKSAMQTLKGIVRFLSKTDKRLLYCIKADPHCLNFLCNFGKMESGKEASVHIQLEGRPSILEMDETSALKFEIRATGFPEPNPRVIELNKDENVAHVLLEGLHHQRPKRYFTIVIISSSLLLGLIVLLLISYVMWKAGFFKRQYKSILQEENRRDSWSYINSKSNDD
AHR activator: activates the human aryl hydrocarbon receptor | P35869 | AHR-responsive luciferase reporter cells, luminescence | activation, % at 5 µM | 2.5% of 320,000 active; in the data active means activation above about 47%;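 further: 0% = vehicle wells and 100% = reference agonist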
SUMO Mot1 rescue: SUMOylation pathway inhibition by Mot1-301 growth rescue; AID 2716; growth rescue, % at 18.8 µM; 1% of 320,000 active; S. cerevisiae Mot1-301 growth rescue, ATP luminescence, 38.5C; percent above DMSO median, 100 means doubled;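 active means every valid replicate shows activation above 250% relative to neutral control wells; inactive means the rest, any valid replicate at or below 250%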;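 further: OY570 slx delta 5 strain wells were the positive control but not used for scaling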
ALR inh: inhibitors of human sulfhydryl oxidase ALR; purified ALR, DTT oxidation, H2O2 HRP-luminol luminescence; inhibition, % (no concentration beside the values); 3.8% of 290,000 active; AID 485317;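 active means mean replicate inhibition above about 79%, with every replicate also reaching it, limit read from the data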
Efflux pump mplx: antifungal efflux pump inhibition, Nile Red retention. 0.44% of 330,000 active. S. cerevisiae Candida pump triplex. inhibition, % at 10 µM;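 active means plate passing quality check with inhibition over a set limit, or well fluorescence over plate mean plus 4 SD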;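 further: Nile Red retained in pooled yeast measured as flow cytometry median fluorescence; 0% = buffer negative control and 100% = Enniatin B positive control; higher means more Nile Red kept so more efflux inhibition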
A1 inh: inhibitors of the anti-apoptotic protein A1, read as caspase activation. MEF A1-2A-BIM cells, Caspase-Glo 3/7 luminescence, 3 h; percent of clofoctol response, vehicle zero. caspase activation, % (test concentration not listed). 0.066% of 330,000 active. AID 2462;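 active means over half of replicate activation scores above 10%, or exactly half above 10 with the replicate mean above 10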
AHR act confirm: human AHR activation, confirmation; activation, % at 9 µM; shares compounds with AHR activator; human cells, AHR-responsive luciferase reporter, luminescence; 87% of 2,300 active; in the data active means activation above about 49%;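 further: HepG2 hepatoma cells carrying a DRE-driven firefly luciferase reporter; 0% = vehicle wells and 100% = reference agonist wells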
PXR act counter: activates human PXR in AHR activator counter-screen | shares compounds with AHR activator | cell-based PXR reporter, luciferase luminescence | activation, % at 11.6 µM | 88% of 2,300 active; in the data active means activation above about 11%;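 further: human hepatoma DPX-2 cells expressing full-length human PXR; 0% = DMSO and 100% = reference agonist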
* hit, by the source's call. The list is not random: actives were taken first. Their share in the collection is about 7.2%.

Results for COc1ccc(Br)cc1C(=O)Nc1ccc(N2CCCC2)cc1 ?
VLA-4 inh: 13; AHR activator: 105*; SUMO Mot1 rescue: 3; ALR inh: -4; Efflux pump mplx: 0; A1 inh: 0; AHR act confirm: 148*; PXR act counter: 18*

What do the screens show for `O=C(N/N=C/c1ccc2c(c1)OCO2)c1ccc(Br)o1`?
VLA-4 inh: -1; AHR activator: 175*; SUMO Mot1 rescue: -18; Efflux pump mplx: 0; A1 inh: 1; AHR act confirm: 120*; PXR act counter: 22*

What do the screens show for `O=C(Nc1oc2ccc(Cl)cc2c(=O)c1-c1ccc(F)cc1)c1ccco1`?
VLA-4 inh: -7; AHR activator: 9; SUMO Mot1 rescue: 113; ALR inh: 0; Efflux pump mplx: 0; A1 inh: -2

How did CC1(C)CC(=O)C2=C(C1)N1C(=C(C#N)C2c2ccc(Cl)cc2)N=C(N)c2ccccc21 (centres undefined) do in these assays?
VLA-4 inh: -15; AHR activator: 97*; SUMO Mot1 rescue: -11; ALR inh: -4; Efflux pump mplx: 0; A1 inh: 0; AHR act confirm: 8; PXR act counter: 159*

What do the screens show for `Cc1ccc(S(=O)(=O)CCC(=O)N(C)C2CCCCC2)cc1`?
VLA-4 inh: 23; AHR activator: -1; SUMO Mot1 rescue: 23; ALR inh: 13; Efflux pump mplx: 0; A1 inh: 0

What do the screens show for `CC(=O)Nc1ccc(N=NC2C(=O)N(C(N)=S)N=C2C)cc1` (centres undefined)?
VLA-4 inh: 3; AHR activator: 104*; SUMO Mot1 rescue: -3; ALR inh: -1; Efflux pump mplx: 0; A1 inh: -8; AHR act confirm: 112*; PXR act counter: 16*

Results for O=C(NNS(=O)(=O)c1ccccc1F)c1ccccc1-n1cccc1 ?
VLA-4 inh: -10; AHR activator: 3; SUMO Mot1 rescue: 0; ALR inh: 14; Efflux pump mplx: 0; A1 inh: 1

How did COCCn1c(C)cc(/C=C2/SC(=O)N(CC(=O)N3CCCC3)C2=O)c1C do in these assays?
VLA-4 inh: -9; AHR activator: 3; SUMO Mot1 rescue: -3; ALR inh: 15; Efflux pump mplx: 1; A1 inh: 0

What do the screens show for `Cc1cccc(-c2noc(-c3cc4ccccc4oc3=O)n2)c1`?
VLA-4 inh: 8; AHR activator: 2; ALR inh: -18; Efflux pump mplx: 0; A1 inh: -4

What do the screens show for `COc1ccccc1CNC(=O)C(=O)NCCC1CCCCN1S(=O)(=O)c1ccccc1` (centres undefined)?
VLA-4 inh: -19; AHR activator: -2; SUMO Mot1 rescue: 8; ALR inh: -2; Efflux pump mplx: 0; A1 inh: 0

What do the screens show for `O=C(Nc1ccccc1N1CCN(C(=O)c2ccc(Cl)cc2)CC1)c1cccc([N+](=O)[O-])c1`?
VLA-4 inh: 7; AHR activator: 127*; SUMO Mot1 rescue: 176; Efflux pump mplx: -4; A1 inh: 2; AHR act confirm: 102*; PXR act counter: 87*

Results for O=C(CN1CCCC1)Nc1sc2c(c1C(=O)Nc1ccc(Br)cc1)CCC2 ?
VLA-4 inh: 3; AHR activator: 79*; SUMO Mot1 rescue: 58; ALR inh: 14; Efflux pump mplx: 0; A1 inh: -1; AHR act confirm: 104*; PXR act counter: 52*

What do the screens show for `CC(=O)Nc1cccc(OCCCNC(=O)c2ccc(F)cc2)c1`?
VLA-4 inh: -17; AHR activator: 2; SUMO Mot1 rescue: -25; ALR inh: -13; Efflux pump mplx: 0; A1 inh: -1

Results for Cc1cc2n(n1)SC(Nc1ccc(F)c(Cl)c1)N2 (centres undefined) ?
VLA-4 inh: 9; AHR activator: 89*; SUMO Mot1 rescue: 1; ALR inh: 57; Efflux pump mplx: 0; A1 inh: 0; AHR act confirm: 106*; PXR act counter: 52*

How did Cc1ccccc1OCC(=O)N/N=C/c1ccccn1 do in these assays?
VLA-4 inh: 8; AHR activator: 81*; SUMO Mot1 rescue: 125; ALR inh: -13; Efflux pump mplx: 0; A1 inh: 0; AHR act confirm: 29; PXR act counter: 9

How did COc1ccc(Br)cc1C(=O)Nc1cccc(NC(=O)c2ccco2)c1 do in these assays?
VLA-4 inh: 4; AHR activator: 84*; SUMO Mot1 rescue: 21; ALR inh: -8; Efflux pump mplx: 0; AHR act confirm: 98*; PXR act counter: 15*

Results for CC(=O)N1CCN(C(=O)CSc2nnc(C)n2-c2ccccc2)CC1 ?
VLA-4 inh: 12; AHR activator: 3; SUMO Mot1 rescue: -4; ALR inh: -5; Efflux pump mplx: 0; A1 inh: 0

What do the screens show for `CCCCCOc1ccc(Cn2ccnc2)cc1[N+](=O)[O-]`?
VLA-4 inh: -5; AHR activator: 101*; SUMO Mot1 rescue: 11; ALR inh: -11; Efflux pump mplx: 0; A1 inh: 1; AHR act confirm: 75*; PXR act counter: 53*

Results for O=C(O)c1cc(-c2ccc(O)cc2)nc2ccccc12 ?
VLA-4 inh: 3; AHR activator: -1; SUMO Mot1 rescue: -18; ALR inh: 16; Efflux pump mplx: 0; A1 inh: inconclusive

Results for CCCN1C(=O)c2cc(C(=O)Nc3ccc(OC)cc3OC)ccc2C1Nc1ccc(OC)cc1OC (centres undefined) ?
VLA-4 inh: 1; AHR activator: 107*; SUMO Mot1 rescue: 1; ALR inh: 9; Efflux pump mplx: 0; A1 inh: 0; AHR act confirm: 79*; PXR act counter: 64*

Results for O=C(c1cn(-c2ccccc2)nc1-c1ccccc1)N1CCN(c2ccccn2)CC1 ?
VLA-4 inh: 0; AHR activator: 4; SUMO Mot1 rescue: -28; ALR inh: -7; Efflux pump mplx: 0; A1 inh: 0

Results for Cc1ccccc1CN1CCCC(C(=O)Nc2ccccc2Oc2cccnc2)C1 (centres undefined) ?
VLA-4 inh: 10; AHR activator: 10; SUMO Mot1 rescue: -3; ALR inh: 0; Efflux pump mplx: 0; A1 inh: 0

Results for CC(=O)c1cc(F)ccc1OCC(=O)Nc1ccc2c(c1)OCO2 ?
VLA-4 inh: 17; AHR activator: 94*; SUMO Mot1 rescue: -34; ALR inh: -2; Efflux pump mplx: 0; A1 inh: 0; AHR act confirm: 105*; PXR act counter: 29*

How did COC(=O)c1ccc(NC(=O)c2ccc(OC(C)=O)c(OC)c2)cc1 do in these assays?
VLA-4 inh: 11; AHR activator: 0; SUMO Mot1 rescue: -4; ALR inh: 39; Efflux pump mplx: 0; A1 inh: -10

From PubChem
